High-throughput results from PubChem.
An excerpt weighted towards active compounds, which were near 2.4% of everything screened.
MCL1 BIM primary: disrupts human MCL1 binding to BIM-BH3 peptide | Q07820 | GST-MCL1 / FITC-Bim-BH3 fluorescence polarization | inhibition, % at 10.9 µM | 320,000 tested, 0.68% active | AID 2057;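 active = inhibition above the mean inhibition of all tested compounds plus 3 SD, set per campaign, cut at about 40% in these data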;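 also: higher means more loss of mP so more displacement of Bim peptide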
Target sequence (Q07820 whole entry, looked up): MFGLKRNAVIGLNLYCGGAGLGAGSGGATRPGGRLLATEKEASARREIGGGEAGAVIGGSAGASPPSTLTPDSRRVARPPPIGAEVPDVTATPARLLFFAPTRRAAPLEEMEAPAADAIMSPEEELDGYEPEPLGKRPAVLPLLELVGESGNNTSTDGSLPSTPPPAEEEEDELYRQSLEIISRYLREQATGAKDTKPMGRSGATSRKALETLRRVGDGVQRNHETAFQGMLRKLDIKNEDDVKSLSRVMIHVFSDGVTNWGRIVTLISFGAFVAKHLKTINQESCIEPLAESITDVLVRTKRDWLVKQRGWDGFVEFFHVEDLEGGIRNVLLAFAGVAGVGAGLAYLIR
Mcl1 Bid PPI: Mcl-1/Bid interaction inhibition. Q07820. TR-FRET Mcl-1/Bid-Dy647 peptide binding, 1536-well. inhibition, % at 21.7 µM. 220,000 tested, 0.97% active. AID 1021;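 active = compounds that cut the binding signal by more than half at the single screening dose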;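 also: His-tagged Mcl-1 with europium anti-His antibody binding Bid BH3 peptide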
Mcl1-Noxa inh: Mcl-1/Noxa interaction inhibition; TR-FRET Mcl-1/Noxa peptide binding, 2 h; AID 1022; 220,000 tested, 1.5% active; inhibition, % at 21.7 µM; Q07820;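 active = compounds that cut the protein-peptide binding signal by more than 50% relative to plate controls in a single-dose test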;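 also: His-tagged Mcl-1 with rhodamine Noxa BH3 peptide and terbium anti-His antibody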
L929 necroptosis: L929 zVAD cell death inhibition; AID 1377; viability rescue, % at 10 µM; L929 zVAD necroptosis rescue, ATP luminescence, 24 h; with zVAD 60 µM; 220,000 tested, 0.38% active;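 active = activation, scaled between plate controls, above about 75%, limit read from the data; inactive = activation under that limit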
Mcl-1 Bim block: disrupts Bim peptide binding to human Mcl-1; Q07820; Bead-based flow cytometry, Bim peptide-Mcl-1 binding; inhibition, % at 10 µM; 190,000 tested, 0.1% active; AID 1009; in the data active = inhibition above about 40%
TNF death inh: blocks TNF-alpha induced death of Jurkat FADD-/- cells. Jurkat FADD-/- TNF necroptosis rescue, ATP luminescence, 24 h; 0 = TNF only, 100 = no-TNF cells. activation (protection from cell death), % at 10 µM. 220,000 tested, 0.068% active. AID 463075;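 active = activation, meaning protection from cell death, of at least 50% relative to plate controls; inactive = activation below 50%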;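 also: necroptosis triggered by 40 ng/mL TNF-alpha added together with compound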
Bcl-xL conf: counter-screen for MCL1 inhibitors: confirmation of human Bcl-xL inhibitors. shares compounds with MCL1 BIM primary. GST-Bcl-xL / FITC-Bim BH3 peptide FP binding. inhibition, % at 10.9 µM. 1,700 tested, 54% active. AID 2166;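 active = inhibition above a cutoff equal to the mean inhibition of all tested compounds plus 3 SD, cut at about 30% in these data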
MCL1 BIM confirm: MCL1-BIM-BH3 interaction inhibition, confirmation | shares compounds with MCL1 BIM primary | GST-MCL1 / FITC-Bim-BH3 fluorescence polarization | inhibition, % at 10.9 µM | 1,700 tested, 61% active | AID 2168;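 active = inhibition above the average of all tested compounds plus 3 SD, cut at about 40% in these data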
Large screens that a line does not name were inactive (follow-up assays come after a bar, where shown).

C(=Nc1cccc2c(N=Cc3ccco3)cccc12)c1ccco1	MCL1 BIM primary 76, Mcl1-Noxa inh 58 | Bcl-xL conf inactive | MCL1 BIM confirm inactive
COc1ccc(NC(=O)c2cc(-c3ccco3)nc3ccccc23)cc1S(=O)(=O)N1CCOCC1	MCL1 BIM primary 42, Mcl1-Noxa inh 101 (no result: Mcl-1 Bim block) | Bcl-xL conf 38 | MCL1 BIM confirm inactive
Oc1ccc(N=C/C=C/c2cccc(Br)c2)cc1-c1nc2ccccc2s1	MCL1 BIM primary 50, Mcl1-Noxa inh 62 | Bcl-xL conf inactive | MCL1 BIM confirm inactive
Cc1cc2nc3ccc(N(C)C)cc3nc2cc1N	MCL1 BIM primary 126 (no result: Mcl1 Bid PPI, Mcl1-Noxa inh, L929 necroptosis, Mcl-1 Bim block, TNF death inh) | Bcl-xL conf 128 | MCL1 BIM confirm 143
CC(C)c1cc(Nc2cccc(O)c2)cc(C(C)C)c1O	MCL1 BIM primary 146 (no result: Mcl1 Bid PPI, Mcl1-Noxa inh, Mcl-1 Bim block) | Bcl-xL conf inactive | MCL1 BIM confirm inactive
C=CCOc1ccc(/C=C2\SC(=Nc3cccnc3)NC2=O)cc1	MCL1 BIM primary 64 (no result: Mcl-1 Bim block) | Bcl-xL conf 65 | MCL1 BIM confirm 74
Cc1cc(C)cc(OCC(=O)NNC(=S)NC(=O)C2CC2)c1	none (no result: Mcl1 Bid PPI, Mcl1-Noxa inh, L929 necroptosis, Mcl-1 Bim block, TNF death inh)
CCC(=O)Nc1nnc(Sc2ccc(N(C)C)cc2)s1	none
CSCC(C)N1CCC(Oc2cccc(C(=O)NCc3ccccn3)c2)CC1 (stereo not given)	MCL1 BIM primary 56 (no result: Mcl1 Bid PPI, Mcl1-Noxa inh, L929 necroptosis, Mcl-1 Bim block, TNF death inh) | Bcl-xL conf 56 | MCL1 BIM confirm 70
COc1cc(NC(=O)CSc2nccc(C)n2)c(C(=O)O)cc1OC	none
Cc1c(Br)c(O)c(Br)c2sc(=O)oc12	MCL1 BIM primary 79, Mcl1-Noxa inh 51 (no result: Mcl-1 Bim block) | Bcl-xL conf inactive | MCL1 BIM confirm 49
COc1ccc(C(=O)Nc2cccc(C)c2)cc1	none
CN(Cc1ccccc1)C(=O)COC(=O)C1CCN(S(=O)(=O)c2ccc(Cl)c(C(F)(F)F)c2)CC1	none (no result: Mcl1 Bid PPI, Mcl1-Noxa inh, L929 necroptosis, Mcl-1 Bim block, TNF death inh)
CCOC(=O)C1C(c2ccc3c(c2)OCO3)NC(=O)NC1(O)C(F)(F)F (stereo not given)	MCL1 BIM primary 55 | Bcl-xL conf inactive | MCL1 BIM confirm inactive
CCOC(=O)N1CCc2c(sc(NC(=O)CCS(=O)(=O)c3ccccc3)c2C(N)=O)C1	MCL1 BIM primary 48 (no result: Mcl1 Bid PPI, Mcl1-Noxa inh, L929 necroptosis, Mcl-1 Bim block, TNF death inh) | Bcl-xL conf inactive | MCL1 BIM confirm inactive
COc1ccc(CCNC(=O)c2cc(COc3c(C)cccc3C)on2)c(OC)c1	none (no result: Mcl1 Bid PPI, Mcl1-Noxa inh, L929 necroptosis, Mcl-1 Bim block, TNF death inh)
COc1ccc2[nH]c(C)c(CCN(Cc3cccs3)C(=S)Nc3cccc(F)c3)c2c1	MCL1 BIM primary 63 | Bcl-xL conf inactive | MCL1 BIM confirm inactive
COc1ccccc1CNC(=O)COC(=O)c1cc(-c2ccco2)nc2ccccc12	MCL1 BIM primary 72, Mcl1-Noxa inh 92 | Bcl-xL conf 35 | MCL1 BIM confirm 71
COc1cc(/C=N/N=C2/C(=O)Nc3ccccc32)ccc1O	none
O=C(N/N=C/c1cccc(F)c1)c1cc(-c2ccco2)nc2ccccc12	MCL1 BIM primary 74, Mcl1-Noxa inh 91 | Bcl-xL conf inactive | MCL1 BIM confirm 64
O=C(CC(=O)N/N=C/c1c(Cl)cccc1Cl)NCc1cccnc1	none (no result: Mcl1 Bid PPI, Mcl1-Noxa inh, L929 necroptosis, Mcl-1 Bim block, TNF death inh)
O=C1NC(=S)CN1c1ccccc1	MCL1 BIM primary 79 (no result: Mcl-1 Bim block) | Bcl-xL conf inactive | MCL1 BIM confirm inactive
CN(C)c1ccc(/C=N/N(CCO)C2=NS(=O)(=O)c3ccccc32)cc1	MCL1 BIM primary 140 (no result: Mcl1 Bid PPI, Mcl1-Noxa inh, L929 necroptosis, Mcl-1 Bim block, TNF death inh) | Bcl-xL conf active | MCL1 BIM confirm active
COc1cc(NC(C)C(=O)N2CC(C)OC(C)C2)cc(OC)c1 (stereo not given)	MCL1 BIM primary 82 | Bcl-xL conf inactive | MCL1 BIM confirm inactive
Cc1ccccc1N=Nc1ccc(O)c2ncccc12	none
COc1ccc2ccccc2c1C(O)c1nccn1C (stereo not given)	MCL1 BIM primary active | Bcl-xL conf 164 | MCL1 BIM confirm 197
CCN(CC)S(=O)(=O)c1ccc(N2CCOCC2)c(NC(=O)c2cccc3ccccc23)c1	none
